The list is not random: actives were taken first. Their share in the collection is about 3.7%.
PLK1 PBD block: qHTS for Inhibitors of PLK1-PDB (polo-like kinase 1 - polo-box domain): Primary Screen; Plk1 PBD binding of FITC phosphopeptide, fluorescence polarization; Potency, µM, without a hit: max response, negative = inhibition, usual class: inhibitors; 360,000 compounds, 2.8% hits; note: potency is the fitted concentration of half-maximal effect; series mostly up to about 57 µM; % is set by controls: 0 for no effect and ±100 for the full control effect; nearly all actives have a fitted effect of over 65% in size
TCR activator: Activators of T cell receptors: qHTS campaign. primary human leukocytes, anti-CD3, IL-2 HTRF, 48 h. Potency, µM (series often up to 9.22 µM), inactives show top-dose activation of IL-2 secretion, most hits filed as activators. 330,000 tested, under 10 active. AID 504894, 2011; note: % of control where 0% means no effect
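Compounds are tested in HTS on primary human leukocytes co-incubated with a-CD3 beads for 48 hr. IL-2 output is measured by time-resolved FRET.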
PI5P4Ka inh: qHTS for Inhibitors of phosphatidylinositol 5-phosphate 4-kinase (PI5P4K). Phosphatidylinositol 5-phosphate 4-kinase type-2 alpha (Homo sapiens), P48426. 330,000 compounds, 1.2% hits. PI5P4Kalpha enzyme, ADP-Glo luminescence, 60 min; active compounds read low. max response, %; active = max response of -50% or lower; inconclusive = between -30% and -50%; inactive = -30% or higher; note: value at the top dose of about 77 µM; % is set by controls: 0 for no effect and ±100 for the full control effect
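Single end-point luminescence (ADP-Glo) quantified ADP from PI5P4Kalpha turnover; ATP 5 microM final, 1 h at RT, 0.1% CHAPS and 0.28 mM EGTA in HEPES pH 7.4.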
VDR inh: Inhibitors of the vitamin D receptor (VDR): qHTS; Vitamin D3 receptor (Homo sapiens), P11473; VDR-SRC2-3 peptide fluorescence polarization, 2 h; Potency, µM, for the others: max response, negative = inhibition, usual class: inhibitors; 400,000 compounds, 0.93% hits; note: potency is the fitted concentration of half-maximal effect; % is set by controls: 0 for no effect and ±100 for the full control effect
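Fluorescence polarization assay of small-molecule disruption of VDR binding to coregulator peptide SRC2-3. Compounds and controls pin-transferred, then read after 2 h incubation at ambient room temperature.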
WRN inhibitor: qHTS for Inhibitors of WRN Helicase. Potency, µM (highest dose often 114 µM), without a hit: at the top dose activity change, negative = inhibition, usual class: inhibitors. Bifunctional 3'-5' exonuclease/ATP-dependent helicase WRN (Homo sapiens), Q14191. WRN helicase unwinding, fluorescent forked duplex, kinetic. 360,000 compounds, 0.46% hits. AID 651768, 2012; note: potency is the fitted concentration of half-maximal effect; % is set by controls: 0 for no effect and ±100 for the full control effect; nearly all actives have a fitted effect of over 55% in size
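Fluorescence dequenching readout, ex 525 nm/em 598 nm, kinetic mode: forked duplex DNA (100 nM final) with adjacent fluorophore and quencher unwound by WRN (20 nM final) with 2 mM ATP. Compound preincubation 15 min, room temperature.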
FEN1 inhibitor: qHTS Assay for the Inhibitors of Human Flap endonuclease 1 (FEN1); 390,000 compounds, 0.35% hits; Recombinant FEN1 flap cleavage, fluorescence, 15 min; AID 588795, 2011; Potency, µM (series often up to 114 µM), without a hit: at the top dose activity change, negative = inhibition, usual class: inhibitors; P39748; note: potency is the fitted concentration of half-maximal effect; % is set by controls: 0 for no effect and ±100 for the full control effect; nearly all actives have a fitted effect of over 65% in size
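Recombinant FEN1 (10 nM) was preincubated with pin-transferred compounds for 15 min at room temperature, then flap DNA substrate (50 nM final) was added. Plates were read at 0 and 15 min, and normalized concentration–response data were fitted to a four-parameter Hill equation.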
* = called active by the depositor; ? = inconclusive; nt = no result given; [ ] = dose if it differs, or a comment. Unless noted, calls come from the whole dose curve; as a rule, active = well fitted curve in the direction sought with a large enough effect; inconclusive = small, poorly fitted or top-dose-only effect, or another doubt; inactive = no such curve, though single readings can be large; an effect the other way counts as inactive or inconclusive.

SMILES	PLK1 PBD block	TCR activator	PI5P4Ka inh	VDR inh	WRN inhibitor	FEN1 inhibitor
COc1ccc(-c2cnc3nc(/N=C/N(C)C)nn3c2/N=C/N(C)C)cc1	24µM*	-8%	-10	-26%	13%[57.1 µM]	-1%
CC1=C(C#N)C(=O)NC(=O)/C1=C\c1ccc(-c2ccc(C)cc2[N+](=O)[O-])o1	8.4µM*	-3%	-75*	?	?	-6%
CNc1cc[n+](C)c2ccccc12	nt	nt	nt	nt	nt	-21%
O=C(CCCCCn1c(=O)c2sccc2n(Cc2ccc(Cl)cc2)c1=O)NCc1ccc2c(c1)OCO2	nt	nt	nt	89µM*	nt	0%
O=C(COC(=O)/C=C/c1ccc(Cl)cc1)Nc1cccc(S(=O)(=O)NC2=NCCCCC2)c1	-4%	-3%	1	21%	-8%	-10%
CN(C)c1cc2c3ccccc3ccc2c2ccccc12	nt	nt	nt	nt	nt	-33%
CC(C)(C)NC(=S)N/N=C/c1cc(Br)c(O)c(Br)c1	?	-3%	-91*	-11%	-8%	17%
COc1ccc(/C=N/Nc2nncn2N)cc1Br	-20%	3%	-4	22µM*	-11%	1%
O=C1c2ccc(Oc3cccc([N+](=O)[O-])c3)cc2C(=O)N1c1ccccn1	11µM*	3%	-11	?	4%	-18%
COc1cccc(NC(=O)CCc2nnc3ccc(N4CCN(c5cccc(OC)c5)CC4)nn23)c1	6µM*	-2%	-5	?	0%	-1%
C#CCOc1c(Br)cc(C2C(C(=O)OC)=C(C)NC3=C2C(=O)c2ccccc23)cc1OCC (centres undefined)	nt	nt	nt	6%	nt	?
CCc1c(C)[nH]n(-c2ccc(Oc3ccccc3)c(S(=O)(=O)O)c2)c1=O	13µM*	-4%	-18	?	?	?
O=C(Cn1ncc2c([nH]c3ccccc32)c1=O)N1CCN(c2ccc(F)cc2)CC1	?	-1%	-2	-19%	3%	23%
O=C1C(Cl)=C(Nc2ccccc2O)C(=O)N1c1ccccc1	8.4µM*	-3%	nt	?	-13%	0%
Cc1cc(C)c2c(=O)n(CC(=O)N3CCC(N4CCCCC4)CC3)sc2n1	3µM*	-1%	-81*	20µM*	2%	?
Cc1c(C(=O)N/N=C/c2ccc(O)c(Br)c2)sc(N)c1C#N	-2%	1%[46.1 µM]	-84*	8%	-34%	-32%
O=C(Nc1cccc(Cl)c1)OCCOC(=O)Nc1cccc(Cl)c1	-1%	-7%	-9	2%	-13%	-29%
O=Nc1c(O)[nH]c2c(Cl)c(Cl)ccc12	nt	nt	nt	-18%	nt	nt
COc1ccc(C(CC(=O)N2CCCC2)c2c(OC)cc(OC)c3c(-c4ccccc4)cc(=O)oc23)cc1 (centres undefined)	?	1%	?	-1%	-11%[11.6 µM]	-20%
CC(=O)Nc1ccc(NC(=O)c2nc(S(=O)(=O)Cc3cccc(C)c3)ncc2Cl)cc1	13µM*	-1%	-6	?	-11%	-17%
CCc1ccccc1-n1nnc(-c2nsc(NC(=O)c3ccc(C)c(C)c3)n2)c1C	nt	nt	nt	14%	nt	-3%
CN1CCN(C(c2ccc(Cl)cc2)c2cc(Cl)c3cccnc3c2O)CC1 (centres undefined)	2.4µM*	4%	-62*	45µM*	-15%	?
CCc1ccc(OC(=O)c2sc3ncn(Cc4cccc(F)c4)c(=O)c3c2C)cc1	nt	nt	nt	7%	nt	9%
CN(Cc1ccco1)c1nc(-c2cccc(C#N)c2)nc2ccccc12	nt	nt	nt	45µM*	nt	nt
CN1CCN(c2ncc3nc(-c4ccc(F)cc4)c(=O)n(Cc4cccs4)c3n2)CC1	nt	nt	nt	-10%	nt	nt
SMILES	PLK1 PBD block	TCR activator	PI5P4Ka inh	VDR inh	WRN inhibitor	FEN1 inhibitor
C=CC[C@H]1C=C[C@@H](C(C(=O)OC)C(=O)OC)CN1C(C)=O	24µM*	-5%	?	?	6%	13%
CC(C)(C)C(=O)Cn1ncc(Cl)c(Cl)c1=O	-14%	-22%	1	9%	-3%	18%
Cc1cc(=O)n(Cc2ccccc2)c2ccccc12	21µM*	0%	2	-10%	-4%	-4%
CCOC(=O)c1c(NC(=O)/C=C/C(=O)O)sc(C)c1-c1ccc(C(C)(C)C)cc1	21µM*	4%	-3	20µM*	-34%	-33%
C=CC(=O)Nc1sc2c(c1C(N)=O)CCCC2	-10%	1%	-4	9%	-12%	2%
NC(CSC1(c2cccc3ccccc23)c2ccccc2-c2ccccc21)C(=O)O (centres undefined)	-18%	5%	-14	?	?	-10%
CCCSS/C(CCO)=C(/C)N(C=O)Cc1cnc(C)nc1N	nt	nt	nt	25µM*	nt	nt
